Bioassay records deposited in PubChem BioAssay by The Scripps Research Institute Molecular Screening Center.
Sampled rows, rich in hits. Any-hit rate of the full collection: about 3.4%.
TEAD-YAP inh = TEAD-YAP interaction inhibition, primary screen, TEAD-YAP interaction inhibitor project, luminescence, HEK-TIYL cells | AID 1259422, 2018 | inhibition, % at 9.12 µM | TEAD-Gal4/YAP UAS-luciferase luminescence | 1.4% of 640,000 active; in the data active = inhibition above about 32%;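 note: 0% = median of test compound wells and 100% = reference inhibitor wells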
MITF inh = MITF inhibitors, primary screen, biochemical, AlphaScreen, human | AlphaScreen MITF homodimerization, bead proximity signal | inhibition, % at 2.6 µM | 0.91% of 650,000 active | AID 1259374, 2018; in the data active = inhibition above about 50%;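 note: 0% = vehicle wells with protein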
GPR151 activ = activators of human GPR151, primary screen, cell-based, PathHunter beta-arrestin, luminescence. activation, % at 11.2 µM. PathHunter beta-arrestin GPR151 cells. G-protein coupled receptor 151 (Homo sapiens), Q8TDV0. 1% of 650,000 active. AID 1508602, 2020; in the data active = activation above about 4.9%;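 note: 0% = median of compound wells and 100% = cells with positive control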
FBW7 act = FBW7 E3 ligase activators, primary screen, biochemical, AlphaScreen, human | AlphaScreen FBW7–phospho-cyclin E peptide binding, activator screen | 0.13% of 650,000 active | normalized activity (activation), % at 26.1 µM | F-box/WD repeat-containing protein 7 (Homo sapiens), Q969H0; in the data active = normalized activity above about 1.9%;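 note: purified mutant Fbw7 with reduced substrate affinity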
Target sequence (Q969H0 whole entry, looked up): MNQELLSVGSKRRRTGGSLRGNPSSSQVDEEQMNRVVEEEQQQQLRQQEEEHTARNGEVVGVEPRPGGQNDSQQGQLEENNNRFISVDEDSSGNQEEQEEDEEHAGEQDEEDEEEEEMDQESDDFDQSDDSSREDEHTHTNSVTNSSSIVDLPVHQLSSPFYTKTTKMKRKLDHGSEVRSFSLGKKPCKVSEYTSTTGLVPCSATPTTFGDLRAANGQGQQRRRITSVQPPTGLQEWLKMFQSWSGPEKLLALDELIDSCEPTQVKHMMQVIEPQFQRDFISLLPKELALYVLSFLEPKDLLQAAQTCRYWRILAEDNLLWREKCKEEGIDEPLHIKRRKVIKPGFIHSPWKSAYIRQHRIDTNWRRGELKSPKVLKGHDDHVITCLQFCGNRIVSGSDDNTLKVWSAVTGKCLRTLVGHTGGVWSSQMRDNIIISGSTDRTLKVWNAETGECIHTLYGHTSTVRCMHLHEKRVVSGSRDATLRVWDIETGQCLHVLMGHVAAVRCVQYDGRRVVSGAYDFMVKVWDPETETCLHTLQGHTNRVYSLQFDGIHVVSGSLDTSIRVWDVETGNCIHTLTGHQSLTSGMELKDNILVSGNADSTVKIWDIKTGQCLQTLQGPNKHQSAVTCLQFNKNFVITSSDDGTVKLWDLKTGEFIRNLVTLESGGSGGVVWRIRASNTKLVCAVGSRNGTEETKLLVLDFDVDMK
GPR151 confirm = GPR151 activators, triplicate retest, confirmation, cell-based, PathHunter beta-arrestin, luminescence; shares compounds with GPR151 activ; GPR151 PathHunter beta-arrestin cells, 90 min; % of EA-reagent control over plate median; activation, % at 11.2 µM; 6,700 tested, under 10 active;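 active = mean percent activation across replicates above the confirmation screen cutoff of 4.91%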
GPR119 ag = GPR119 activators in beta-arrestin cells, counter-screen for GPR151 activator project, cell-based, PathHunter beta-arrestin, luminescence, triplicate; shares compounds with GPR151 activ; 90 min; 0 = compound-well median, 100 = enzyme-acceptor control; activation, % at 11.2 µM; 0.3% of 6,700 active; AID 1508611, 2020;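 active = mean percent activation in the counterscreen above 29.09%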;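 note: counterscreen on off-target GPR119 to flag nonselective hits from the GPR151 activator screen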
* hit, by the source's call; nt = not tested or not shown; ! = not active in a repeat.

SMILES	TEAD-YAP inh	MITF inh	GPR151 activ	FBW7 act	GPR151 confirm	GPR119 ag
COC(=O)COc1ccc(S(=O)(=O)Nc2ccc(S(N)(=O)=O)cc2)cc1C	-6.1	3.4	5.9*	0.1	0.9	-0.9
O=C(Nc1ccc(F)cc1)Nc1nnc(SCc2ccccc2)s1	6.7	9.3	5.0*	-0.1	0.1	18.6
O=[N+]([O-])c1cccc(C2CC(c3ccc(Br)cc3)=NN2S(=O)(=O)c2ccccc2)c1 (centres undefined)	-4.2	8.1	5.4*	0.2	0.2	11.8
Cc1cccc(C(=O)N2CCCC(C(=O)Nc3cccc(-c4ccc(F)cc4)c3)C2)n1 (centres undefined)	15.6	-12.4	-0.2	0.0	nt	nt
COc1cc(C(=O)N2CCCC2C(=O)O)cc(OC)c1OC (centres undefined)	2.9	22.0	5.0*	-0.7	-0.3	8.2
O=C(NNC(=O)c1ccc(Cl)s1)Nc1ccc2c(c1)OCO2	-42.5	8.6	5.2*	-0.1	-0.2	-4.9
Cc1ccc(OCCCCCNCCO)cc1	0.6	-28.1	-1.0	0.1	nt	nt
O=C(NC1CCN(C(=O)Nc2cccc(F)c2)CC1)c1cccc(F)c1	7.8	-2.4	0.0	-0.1	nt	nt
Cc1nn(CC(=O)NCC#N)c(C)c1[N+](=O)[O-]	-3.7	-2.6	5.0*	0.0	-0.1	-2.8
CCC(C)NC(=O)Cn1nc(-c2ccccc2)ccc1=O (centres undefined)	4.5	7.0	8.5*	-0.1	-0.1	-1.0
CC(=O)Nc1ccc(S(=O)(=O)NCCNC(=O)c2ccccc2F)cc1	-8.8	4.1	6.3*	-0.1	-1.6	-13.2
COC(=O)C1=C(C)N(c2ccc(C(C)C)cc2)C(=O)/C1=C\c1cc(Br)ccc1OC	-5.7	-0.2	10.7*	-0.1	0.2	6.7
COc1ccc(CCN(C)CCCC(C#N)(c2cc(OC)c(OC)c(OC)c2)C(C)C)cc1OC (centres undefined)	-4.5	-5.0	5.6*	0.0	-1.2	-14.4
COc1ccc(C2Nc3ccc(C(=O)c4ccccc4)cc3NC3=C2C(=O)CC(C)(C)C3)cc1 (centres undefined)	15.5	8.0	-0.5	0.1	nt	nt
CCOc1ccc(-c2cc(=O)c3cc(NC(=O)c4ccccc4Br)ccc3o2)cc1	-39.1	-1.6	5.1*	0.0	-1.1	-11.5
Cc1ccc(-c2csc3nc4c5ccccc5c(NCCOCCO)nn4c(=O)c23)cc1	-0.4	7.0	8.4*	1.0	1.4	2.1
Cc1csc(NC(=O)CSCC(=O)Nc2ccccc2)n1	-8.3	-8.8	6.9*	-0.2	1.4	6.3
COc1cc(=O)n2c(c1C(=O)NCc1ccsc1)CCN(C(=O)c1nonc1C)CC2	-4.9	-5.1	10.3*	0.1	0.2	11.5
CN(C)CCNC(=O)c1cc2c(s1)-c1ccccc1SC2	-33.1	0.7	-2.7	0.0	nt	nt
CC1=C(C(=O)OCc2ccc3c(c2)OCO3)C(c2cccc(Cl)c2)NC(=O)N1 (centres undefined)	25.3	-4.1	6.6*	0.1	1.1	13.6
CCOC(=O)C1=C(C)N(c2ccc(Br)cc2)C(=O)/C1=C\c1ccc(C(=O)OC)cc1	-11.8	3.0	15.9*	-0.7	1.2	0.6
Cn1nccc1Nc1nc(C(=O)NCc2cccc(C(F)(F)F)c2)cs1	-8.6	19.9	8.7*	0.1	-0.2	-1.5
COCC(=O)NCCNc1nc2ccc(OC)cc2cc1C#N	-11.4	6.0	7.2*	0.0	0.6	-0.8
COC(=O)c1ccc(C2C(C(=O)OCc3ccc(OC)cc3)=C(C)NC3=C2C(=O)CC(C)(C)C3)cc1 (centres undefined)	5.0	22.9	5.2*	0.1	0.5	-10.4
CCN1C(=O)c2ccc(C(=O)Nc3cc(C(=O)O)cc(C(=O)O)c3)cc2C1=O	4.1	0.8	1.6	0.0	nt	nt
SMILES	TEAD-YAP inh	MITF inh	GPR151 activ	FBW7 act	GPR151 confirm	GPR119 ag
CCCCOc1ccc(C(=O)NCC2COc3ccccc3O2)cc1OC (centres undefined)	-0.8	13.1	-1.4	1.2	nt	nt
NC(=O)CSc1cn(CC(=O)N2CCCCCC2)c2ccccc12	-2.9	19.0	-0.1	0.1	nt	nt
Cc1cccc(NC(=O)c2nc[nH]c2C(=O)Nc2cccc(C)c2)c1	-3.7	3.7	6.6*	-0.2	1.3	7.4
CC1=NN(c2ccc(C)cc2)C(=O)/C1=C/c1ccc2c(c1)OCO2	-3.6	-3.6	5.3*	-0.4	0.1	-0.9
CCCS(=O)(=O)c1c(S(=O)(=O)CCC)c2ccc(C(N)=O)cn2c1C(=O)c1ccc(C)cc1C	-5.8	-3.2	0.0	0.0	nt	nt
CCOC(=O)c1c(N)sc(-c2ccccc2)c1C	-40.0	1.0	6.2*	-0.1	-0.5	-1.8
Cc1oc(-c2ccccc2Cl)nc1CSCC(=O)NC(C)(C)C	-23.4	5.1	5.2*	0.0	0.6	-1.2
Cc1csc2ncc(C(=O)NCCCO)c(=O)n12	10.9	-5.8	-1.4	-0.2	nt	nt
CCOC(=O)c1ccc(CN(Cc2ccc(Br)cc2)S(=O)(=O)c2ccc(F)c(C(=O)Nc3c(C)cccc3CC)c2)cc1	-4.9	-0.2	-0.4	-0.1	nt	nt
COCCN(Cc1ccsc1)C(=O)NCc1cccc2ccccc12	2.2	23.0	2.1	-0.2	nt	nt
O=C(O)CCCC(=O)Nc1ccc(OC(F)(F)F)cc1	0.5	6.0	-0.4	0.1	nt	nt
COc1ccc(N2CCN(C(=O)c3c(F)cccc3Cl)CC2)cc1	13.2	8.4	-1.0	-0.2	nt	nt
CCOC(=O)CSC1=C(C#N)C(=O)NC(c2ccc(OC)cc2)S1 (centres undefined)	-3.1	-1.9	0.3	-0.1	nt	nt
CCCC(=O)Nc1ccc(NC(=S)NC(=O)c2ccc(OC)cc2)cc1	-11.2	7.5	-1.7	0.0	nt	nt
O=C(CCC(=O)OCC(=O)c1ccccc1)Nc1ccc(Cl)c(Cl)c1	1.6	4.7	1.3	0.1	nt	nt
Cc1cc(C)cc(NC(=O)c2ccc(Cl)c(Cl)c2)c1	-11.3	-13.8	5.4*	-0.1	-0.5	-3.6
Cc1nnc(SCc2cc(=O)n3[nH]cnc3n2)s1	11.2	14.4	5.7*	0.0	-1.0	-5.2
COC(=O)c1c(NC(=O)c2ccco2)sc(C(=O)Nc2cccc(C)c2)c1C	4.1	10.2	6.4*	0.5	-0.1	1.2
Cn1nccc1Nc1nc(C(=O)Nc2ccccc2)cs1	-14.4	9.3	5.6*	-0.1	0.0	-7.3
COc1ccc(CN2CCN(Cc3ccc(C(F)(F)F)cc3)CC2)cc1OC	14.0	23.5	-1.6	-0.5	nt	nt
Clc1cccc(-c2cnc3ccc(NCc4ccncc4)nn23)c1	-4.5	8.7	0.9	0.1	nt	nt
COc1ccc(O)c(CN(C)CCN(C)C)c1	10.5	8.2	7.2*	0.6	-0.5	-8.9
